# Assay results taken from PubChem BioAssay AID651791 (National Center for Advancing Translational Sciences (NCATS), 2012).
# Results filed as inconclusive are left out. The source made the active and inactive calls. Calls come from the whole dose curve; as a rule, active = well fitted inhibition curve with a large enough effect; inconclusive = small, poorly fitted or top-dose-only effect; inactive = no such curve, though single readings can be large or run the other way.
# Experiment: InCell qHTS Assay for Inhibitors of the mTORC1 Signaling Pathway in MEF (Tsc2-/-, p53-/-) Cells: Hit Validation;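 note: phospho-S6 Ser235/236 signal normalized to propidium iodide cell count per well; nearly all actives have a fitted effect of over 75% in size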
# Settings: phospho-rpS6 immunofluorescence, 24 h; activity change, negative = inhibition: at 38.3 µM (top of the series)
# Potency is the fitted concentration of half-maximal effect.
Compound,"activity change, negative = inhibition",Potency
Cc1ccccc1NC(=O)c1c(NC(=O)C(F)(F)F)sc2c1CCCCC2,-100%,
COc1ccc(-c2ccc(CCC(=O)O)n2-c2cc(Cl)ccc2O)cc1,-100%,
Cc1c(C(=O)Nc2ccc(F)cc2F)nnn1-c1ccccc1Br,-100%,
CCc1ccc(S(=O)(=O)c2nnn(-c3ccc(F)cc3)c2N)cc1,-100%,
CCc1ccc(NC(=O)C2CCCN(S(=O)(=O)c3cccc4cccnc34)C2)cc1 (configuration not stated),-100%,
Cc1ccc(O)c(C(CC(=O)NCC2(c3ccccc3)CCCC2)c2ccccc2)c1 (configuration not stated),-100%,
Cc1ccc2occ(CC(=O)Nc3ccc(Cl)c(C(F)(F)F)c3)c2c1,-100%,
Cc1ccc(-c2noc(CCC(=O)N(C)c3ccccc3F)n2)cc1,-100%,
FC(F)(F)c1cccc(Nc2c3c(nc4ccc(Cl)cc24)CCC3)c1,-100%,
C=CCc1c(C)nc2nc(SCC(=O)Nc3ccc(C)c(C)c3)nn2c1C,,9.27 µM (active)
COc1ccc(CCNC(=O)C(C)n2nc(C)c3sc4ccccc4c3c2=O)c(OC)c1 (configuration not stated),-100%,
COc1ccc(Nc2cc(C)nc(-n3nc(C)cc3C)n2)cc1Cl,-100%,
CCOc1ccc(S(=O)(=O)N(C(C)=O)c2ccc3oc(C)c(C(=O)OC)c3c2)cc1,-100%,
CN1CCN(C(CNC(=O)C(=O)Nc2cccc(Cl)c2)c2ccc3c(c2)OCO3)CC1 (configuration not stated),-100%,
COc1ccc2cc(CNc3ccccc3)c(=O)n(CC(=O)Nc3ccc(C)cc3C)c2c1,-13.3%,
CCOC(=O)CSc1nc2cc3c(cc2c(=O)n1CCCCCC(=O)NCc1ccc2c(c1)OCO2)OCO3,-100%,
CCOC(=O)N1CCN(Cc2nc3cc(NC(=O)C(C)C)ccc3n2C(C)C)CC1,-100%,
CN(CCCNC(=O)c1cc2c(Cl)nc3ccccc3c2s1)Cc1ccccc1,-100%,
CCCCN1C(=O)C(O)(c2c(C)[nH]c3ccccc23)c2cc(Br)ccc21 (configuration not stated),-21.8%,

Compound,"activity change, negative = inhibition",Potency
CC(CNC(=O)c1ccc(Nc2nc3ccccc3n3nnnc23)cc1)c1ccccc1 (configuration not stated),-100%,
CCS(=O)(=O)c1ncc(Cl)c(C(=O)NCc2ccc(OC)cc2)n1,,4.65 µM (active)
Cc1ccc([C@H]2Nc3ccc(S(=O)(=O)Nc4cccc(Cl)c4C)cc3[C@H]3C=CC[C@H]32)cc1,-100%,
COc1ccc2c(c1)CC(C(=O)Nc1cc(Cl)ccc1C)CO2 (configuration not stated),-100%,
CCCCN(C)CCNC(=O)c1cc2c(=O)n(C)c3ccccc3c2n1C,-100%,
CC(C(=O)NCc1cccc(Br)c1)n1ncn2cccc2c1=O (configuration not stated),-100%,
CCN(CC)c1ccc(NC(=O)CN(C)S(=O)(=O)c2cccc3nsnc23)c(C)c1,-100%,
Cc1cc(C)cc(NC(=O)c2cnn(-c3ccc(C)c(C)c3)c2C2CCNCC2)c1,-19.5%,
Cc1cccc(Cn2cc(C(=O)Nc3ccc(F)c(C(F)(F)F)c3)ccc2=O)c1,-100%,
COC(=O)c1ccc(NC(=O)c2nc(-c3ccc(Cl)cc3)n3c2CCCCC3)cc1,-100%,
CCS(=O)(=O)c1ncc(Cl)c(C(=O)N2CCN(c3ccc(OC)cc3)CC2)n1,,4.65 µM (active)
Cc1ccc(C)c(NC(=O)c2nc(S(=O)(=O)Cc3ccc(F)cc3)ncc2Cl)c1,,3.29 µM (active)
CS(=O)(=O)N(CC(=O)NCCc1ccccc1)c1cc(C(F)(F)F)ccc1Cl,-100%,
CCN(c1ccccc1)S(=O)(=O)c1ccc(NC(=O)c2nc(S(C)(=O)=O)ncc2Cl)cc1,,3.69 µM (active)
COc1cc(Cl)c(C)cc1NC(c1ccccc1)c1nnc(-c2ccccc2Cl)o1 (configuration not stated),-100%,
CCc1ccc(-n2c(=O)c3c4c(sc3n(CC(=O)c3ccc(F)cc3)c2=O)CCC4)cc1,,9.27 µM (active)
CCOC(=O)c1cnc2c(ccc3ccccc32)c1Nc1ccc(OC)cc1OC,-100%,
CCOc1ccccc1NS(=O)(=O)c1ccc(-c2cnc(C3CC3)o2)cc1,-100%,
